The nature of experiment [1]: stimulators of nuclear beta-catenin in C2C12, primary screen, imaging, WNT3A-conditioned medium, mouse C2C12, NPC library (AID 1117326; in the data active = nuclear beta-catenin stimulation mostly above about 4.2%, no sharp cut-off; inactive = mostly below about 10%). The conditions noted are these: stronger effect = higher value.
A short description of experiment [2]: stimulators of insulin release from INS-1E, primary screen, cell-based, 5 mM glucose, NPC library (AID 1117329;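 active = compound raises insulin release from rat beta cells at 5 mM glucose, no numeric limit stated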). The following applies: rat INS-1E insulin secretion, at 10 µM, stronger effect = higher value.
A short description of experiment [3]: growth inhibition of GSK3B-pretreated HCT116 cells – cell-based, CellTiter-Glo, 0.2 to 20 µM (AID 1117336;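 active = compounds lowering colon cancer cell viability after pretreatment blocking the GSK3B kinase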). The following applies: HCT116 viability after GSK3B inhibitor, at 20 µM, stronger effect = higher value. A general note: In ATP-based viability assays light output follows the ATP content of the culture.
Experiment [4] can be described thus: inhibition of endothelial tube formation, primary screen, imaging, VEGF stimulated, CD31 staining, tube area, NPC library (AID 1117340;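 active = compound that reduces growth-factor-driven endothelial tube area in a mixed cell culture, no cutoff stated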). The following applies: VEGF-stimulated ADSC/ECFC co-culture, at 10 µM, stronger effect = higher value.
A short description of experiment [5]: glucagon-like peptide 1 release enhancers, primary assay, NCI-H716 cell line, NPC library (AID 1117341;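 active = compound raises GLP1 secretion from the human gut endocrine cells, with no numeric limit stated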). The conditions noted are these: NCI-H716 cells, at 10 µM, stronger effect = higher value.
Experiment [6] can be described thus: HCT116 colon cancer cell growth inhibition, primary screen, CellTiter-Glo luminescence, NPC library (AID 1117342;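 active = compounds that lower survival of HCT116 colon cancer cells in the luminescence readout, no numeric limit stated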). The conditions noted are these: at 20 µM (top of the series).
Experiment [7] can be described thus: CellTiter-Glo luminescent readout of SW480 viability loss, NPC library primary (AID 1117343;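 active = compounds that lower viability of the colon cancer cells in the luminescence readout, with no numeric limit stated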). The following applies: CellTiter-Glo luminescence; at 20 µM (top of the series).
Experiment [8] is described as follows: decreased DLD-1 cellular survival, CellTiter-Glo luminescent readout, NPC compound collection, primary HTS (AID 1117346;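 active = compounds that lower survival of DLD-1 colon cancer cells in the luminescence readout, no cutoff given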). The conditions noted are these: DLD-1 viability, CellTiter-Glo luminescence; at 20 µM (top of the series).
For experiment [9], the target named is 6-phosphogluconate dehydrogenase, decarboxylating (Homo sapiens) (UniProt P52209). Briefly: 6PGD enzyme inhibitors, primary screen, biochemical, human, recombinant enzyme, NADPH absorbance (AID 1159550;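 active = at least 20% inhibition of 6-phosphogluconate dehydrogenase activity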). The following applies: recombinant 6PGD, NADPH absorbance 341 nm; at 10 µM; stronger effect = higher value.
Sequence of 6-phosphogluconate dehydrogenase, decarboxylating (Homo sapiens) (P52209 whole entry, looked up): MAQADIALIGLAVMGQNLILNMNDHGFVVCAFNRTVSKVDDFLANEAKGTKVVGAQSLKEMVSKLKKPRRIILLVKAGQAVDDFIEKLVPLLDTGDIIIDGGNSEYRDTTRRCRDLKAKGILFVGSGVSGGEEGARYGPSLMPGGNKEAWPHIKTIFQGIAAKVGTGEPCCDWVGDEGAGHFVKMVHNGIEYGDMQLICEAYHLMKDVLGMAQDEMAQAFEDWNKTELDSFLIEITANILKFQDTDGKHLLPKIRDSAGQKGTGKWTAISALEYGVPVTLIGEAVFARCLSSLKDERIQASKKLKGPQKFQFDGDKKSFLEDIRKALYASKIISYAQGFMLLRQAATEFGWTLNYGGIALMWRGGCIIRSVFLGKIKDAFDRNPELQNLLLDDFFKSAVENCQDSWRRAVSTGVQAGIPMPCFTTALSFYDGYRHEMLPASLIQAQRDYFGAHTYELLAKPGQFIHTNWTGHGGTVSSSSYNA
Experiment [10] in a line: differential killing of epithelial or mesenchymal cells, primary screen, imaging, PC-3E GFP, TEM4-18 mCherry, co-culture (AID 1345086;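 active = compounds killing one labelled cell type while sparing the other, by normalised counts and ratio limits, not self-fluorescent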;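 as to all read-outs here: cells exposed to compound for 72 h before imaging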;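 as to red/green cell ratio (normalised): normalised mesenchymal count divided by normalised epithelial count so high means epithelial killing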). The conditions noted are these: imaging cell counts, at 1 µM; for red/green cell ratio (normalised): actives lie on both sides.
The test system of experiment [11] is Aerobactin synthetase IucA (Klebsiella pneumoniae hvKP1). Briefly: Biochemical IucA enzyme inhibition primary screen of the Spectrum library (AID 1346200; call rule not given here;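 also: 100% = wells without compound and 0% = wells lacking enzyme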). The following applies: malachite green pyrophosphate, A620, at 8 µM, stronger effect = lower value.
Experiment [12] can be described thus: sensitizers of A549 cells to miR-34 induction, primary screen, imaging, A549 dox-inducible miR-34, nuclei and caspase counts (AID 1347080). The conditions noted are these: A549 miR-34 inducible, Hoechst nuclei count, 48 h.
In experiment [13] the target is NAD(+) hydrolase SARM1 (Homo sapiens) (UniProt Q6SZW1). Briefly: SARM1 TIR NADase inhibitors, cell lysate, NAD-Glo luminescence (AID 1508614;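 active = compound whose remaining NAD level is above about 45 nM, limit read from the data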;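 also: higher remaining NAD means stronger inhibition of SARM1 NADase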). The following applies: SAM-TIR HEK293T lysate NADase, at 1 µM, stronger effect = higher value.
Sequence of NAD(+) hydrolase SARM1 (Homo sapiens) (Q6SZW1 whole entry, looked up): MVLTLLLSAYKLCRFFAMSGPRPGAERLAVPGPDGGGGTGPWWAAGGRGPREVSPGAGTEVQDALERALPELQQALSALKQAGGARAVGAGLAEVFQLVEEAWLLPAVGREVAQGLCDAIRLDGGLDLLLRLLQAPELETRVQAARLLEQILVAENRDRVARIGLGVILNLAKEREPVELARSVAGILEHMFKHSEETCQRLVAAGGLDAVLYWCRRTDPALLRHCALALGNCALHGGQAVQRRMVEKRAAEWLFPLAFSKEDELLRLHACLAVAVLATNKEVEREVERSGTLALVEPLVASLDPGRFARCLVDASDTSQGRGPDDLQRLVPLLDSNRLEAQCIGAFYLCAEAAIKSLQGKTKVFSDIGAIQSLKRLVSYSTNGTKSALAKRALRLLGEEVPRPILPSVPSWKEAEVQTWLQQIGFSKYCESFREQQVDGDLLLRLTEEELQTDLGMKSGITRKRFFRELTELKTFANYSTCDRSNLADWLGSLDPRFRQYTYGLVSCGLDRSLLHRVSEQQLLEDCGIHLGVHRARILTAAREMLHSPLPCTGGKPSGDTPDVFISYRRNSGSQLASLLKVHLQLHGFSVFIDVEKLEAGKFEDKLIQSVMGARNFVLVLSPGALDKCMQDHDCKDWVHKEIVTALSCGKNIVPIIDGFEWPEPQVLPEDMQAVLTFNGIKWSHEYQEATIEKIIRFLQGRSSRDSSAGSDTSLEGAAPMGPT
Experiment [14] can be described thus: suppressors of polyQ aggregation in yeast, 75Q-TubU reporter (AID 1593). The following applies: Yeast 75Q polyglutamine aggregation reporter.
Experiment [15] is described as follows: inhibitors of mitochondrial cytochrome c release, biochemical, purified mitochondria (AID 1603).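 Also: mouse liver mitochondria challenged with calcium chloride; signal normalized to the plate average as 100%.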 The conditions noted are these: stronger effect = lower value.
Experiment [16] can be described thus: inhibitors of polyQ protein aggregation (AID 1604). The following applies: polyglutamine-induced protein aggregation inhibition assay; stronger effect = higher value; tested at 2.5 µM.
Experiment [17] is described as follows: liver-stage malaria parasite growth inhibition, primary screen, cell-based, HepG2, luciferase luminescence, HepG2 viability (AID 624349; in the data active = parasite load remaining mostly below about 12%, no sharp cut-off; inactive = mostly above about 10%;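 also: 100% = mean of DMSO negative control wells on the same plate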). The following applies: P. berghei liver stage in HepG2, luciferase luminescence, concentration not given here; parasite load remaining: stronger effect = lower value; viability: measured here: HepG2 viability without parasites.
Experiment [18] is described as follows: survival rescue of mitochondrial mutant cells in low glucose, primary screen, MELAS cybrids, Rieske KO mouse fibroblasts, CellTiter-Glo (AID 1508586;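 active = mean z-score across replicates of 1.96 or higher in either the MELAS or the Rieske mutant cell line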;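 also: z relative to plate mean and SD of compound and empty wells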).
For experiment [19], the target named is Mitogen-activated protein kinase 7 (Homo sapiens) (UniProt Q13164). Briefly: ERK5 transactivation activators in reporter cells, primary screen, cell-based, HTS (AID 1508626;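 active = luciferase signal above three times the same-plate solvent-only control wells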;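 also: luciferase driven by Gal4-ERK5 fusion binding five Gal4 sites before minimal TATA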). The following applies: HeLa Gal4-ERK5 transactivation, 18 h, at 5 µM, stronger effect = higher value.
Sequence of Mitogen-activated protein kinase 7 (Homo sapiens) (Q13164 whole entry, looked up, the tested form may be a part): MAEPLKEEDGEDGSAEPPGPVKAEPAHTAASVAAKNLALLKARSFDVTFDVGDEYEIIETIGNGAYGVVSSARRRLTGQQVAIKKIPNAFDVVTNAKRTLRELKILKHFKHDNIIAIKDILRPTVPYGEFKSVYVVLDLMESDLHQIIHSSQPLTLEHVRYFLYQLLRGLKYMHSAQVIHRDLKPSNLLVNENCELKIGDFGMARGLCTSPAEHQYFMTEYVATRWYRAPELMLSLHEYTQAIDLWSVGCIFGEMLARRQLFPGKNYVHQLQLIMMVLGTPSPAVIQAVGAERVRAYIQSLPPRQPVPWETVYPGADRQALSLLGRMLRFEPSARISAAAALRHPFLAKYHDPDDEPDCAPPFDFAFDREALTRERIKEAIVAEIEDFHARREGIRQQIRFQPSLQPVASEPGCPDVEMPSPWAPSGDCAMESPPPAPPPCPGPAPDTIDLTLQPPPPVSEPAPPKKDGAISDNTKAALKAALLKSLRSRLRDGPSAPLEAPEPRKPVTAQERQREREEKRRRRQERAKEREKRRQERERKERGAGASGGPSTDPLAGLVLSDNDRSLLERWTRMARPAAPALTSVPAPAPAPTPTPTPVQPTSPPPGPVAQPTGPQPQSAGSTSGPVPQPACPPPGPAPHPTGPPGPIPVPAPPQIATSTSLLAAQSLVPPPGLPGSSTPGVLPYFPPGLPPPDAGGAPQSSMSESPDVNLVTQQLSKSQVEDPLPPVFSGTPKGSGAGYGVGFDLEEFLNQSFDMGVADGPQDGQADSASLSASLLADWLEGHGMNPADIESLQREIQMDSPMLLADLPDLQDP
Experiment [20] is described as follows: viability rescue of complex I mutant cybrids, primary screen, cell-based, galactose medium, ATP luminescence (AID 1645843;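 active = z-score of at least 1.8 in each of two replicates, scored against plate mean and spread of sample wells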;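 also: positive z means more ATP and so rescue of galactose-driven cybrid death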). The following applies: complex I mutant cybrid cells, 72 h, stronger effect = higher value.
Setting [21] is: measured here: epithelial PC-3E GFP cell survival.
Setting [22] is: measured here: mesenchymal TEM4-18 mCherry cell survival.
Setting [23] is: measured here: relative caspase fold change +Dox/-Dox.
[24] abbreviates: measured here: total cells with miR-34 induction, stronger effect = lower value.
The mark [25] stands for this setting: measured here: total cells without miR-34 induction.
The mark [26] stands for this setting: MELAS cybrid survival, CellTiter-Glo 48 h, stronger effect = higher value.
[27] abbreviates: Rieske KO mouse fibroblast survival, CellTiter-Glo 72 h.

“And” between values parts separate entries of the source, which are not always exact repeats. Equal values may be shown once. The source made the active and inactive calls.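 The calls were made as follows, unless noted: active = compounds whose cell count with miR-34 switched on is under 0.7 times the count with it off; inactive = the rest.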

In the case of `CCOP(=S)(OCC)Oc1cc(C)nc(C(C)C)n1`, the nuclear beta-catenin stimulation was -0.5% (inactive) in experiment [1] (at 10 µM) and 0.1% in [1] (stimulation, at 2 µM). The insulin secretion stimulation in experiment [2] was 0.4% (inactive). In addition, the viability decrease in [3] is -71.8% (inactive). In addition, the tube area decrease in experiment [4] was 0.2% (inactive). For the same molecule, the GLP1 secretion stimulation in [5] was -1.4% (inactive). Further, the inhibition of viability in experiment [6] was 11.6% (inactive). The viability decrease (inhibition) in experiment [7] was 34% (inactive); in experiment [8] it was 2.6% (inactive). Further, the inhibition in experiment [9] was -22.8% (inactive). Also, in experiment [10], the red/green cell ratio (normalised) is 1 (inactive). In addition, the normalised cell number in [10] (setting [21]) and in experiment [10] (setting [22]) was 1 each time. Further, in [11], the activity remaining was 77.6% (inactive). Further, the figures for the fold change in experiment [12] (stronger effect = lower value) and in experiment [12] (setting [23]) were 0.932 (inactive) and 1.33, respectively. In addition, the cell count in experiment [12] (setting [24]) stood at 9160; in experiment [12] (setting [25]) it was 9830. Besides, the remaining NAD in [13] is 10 nM (inactive).

As for `CNC(C)(C)Cc1ccccc1`, the score in experiment [14] is 1.71. Moreover, in [15], the cytochrome c release ratio worked out at 1.14. In addition, in experiment [16], the inhibition of aggregation is 68.2%. The parasite load remaining in experiment [17] is 104% (inactive) and 157% (inactive) and 55.8% (inactive). Also, the viability in experiment [17] was 104% and 88.4% and 81%. Further, the nuclear beta-catenin stimulation in experiment [1] (at 10 µM) was -2.4% (inactive); in experiment [1] (stimulation, at 2 µM) it was 0.7%. For the same molecule, the insulin secretion stimulation in [2] was 2.7% (inactive). In experiment [3], the viability decrease is -16.7% (inactive). The tube area decrease in [4] was -0.3% (inactive). Moreover, in experiment [5], the GLP1 secretion stimulation is 1.1% (inactive). In addition, the inhibition of viability in experiment [6] was 0.43% (inactive). Further, the viability decrease (inhibition) in experiment [7] was 15.4% (inactive); in experiment [8], -5.3% (inactive). Further, the inhibition in experiment [9] is -16.6% (inactive). Moreover, the red/green cell ratio (normalised) in experiment [10] was 1.08 (inactive). The normalised cell number in experiment [10] (setting [21]) was 0.92; in [10] (setting [22]), 1. For the same molecule, the activity remaining in [11] was 99.6% (inactive). In addition, the fold change is 0.876 (inactive) and 0.893 (inactive) in experiment [12] (stronger effect = lower value); 1.32 and 3.57 in [12] (setting [23]). The cell count in [12] (setting [24]) was 7450 and 10900; in experiment [12] (setting [25]), 8510 and 12200. Moreover, the z-score in [18] (setting [26]) was -0.189 (inactive); in experiment [18] (setting [27]), -0.596. In experiment [13], the remaining NAD is 10 nM (inactive). Also, the luciferase signal in experiment [19] is 56 AU (inactive).

As for `C[C@@H]1CC[C@H]2[C@@H](C)C(=O)O[C@@H]3O[C@@]4(C)CC[C@@H]1[C@]32OO4`, the parasite load remaining in experiment [17] was 25.6% (inactive) and 10.2% (inactive). The viability in experiment [17] is 117% and 66.5%. Also, the nuclear beta-catenin stimulation is 4.6% (inactive) in [1] (at 10 µM) and 12.4% in experiment [1] (stimulation, at 2 µM). In experiment [2], the insulin secretion stimulation was 1.2% (inactive). In [3], the viability decrease was -77.7% (inactive). In [4], the tube area decrease is 2.4% (inactive). In addition, the GLP1 secretion stimulation in [5] was 2.4% (inactive). Further, in experiment [6], the inhibition of viability was -20.1% (inactive). For the same molecule, the viability decrease (inhibition) was 9.1% (inactive) in experiment [7] and 1.3% (inactive) in experiment [8]. In addition, the inhibition in [9] is 13.7% (inactive). In addition, the fold change in [12] (stronger effect = lower value) was 0.79 (inactive) and 0.823 (inactive) and 0.882 (inactive); in experiment [12] (setting [23]) it was 1.42 and 2.37 and 1.1. The cell count was 7550 and 7220 and 8310 in experiment [12] (setting [24]); 9550 and 8770 and 9420 in experiment [12] (setting [25]). Besides, the z-score is -0.639 (inactive) and -0.018 (inactive) in experiment [18] (setting [26]); -1.11 and 0.162 in experiment [18] (setting [27]); -0.515 (inactive) and -1.27 (inactive) in experiment [20]. Moreover, in [13], the remaining NAD is 10 nM (inactive). Besides, the luciferase signal in experiment [19] is 84 AU (inactive).

Usually inhibition stands for the drop in the measured response relative to a control, in per cent. By viability is commonly meant a read-out of living cells in per cent, often relative to untreated cells.
